“And” between values parts separate entries of the source, which are not always exact repeats. Identical values can stand only once. This is part of a sample that, as a whole, favours compounds with a hit. Of some 83,000 tested, about 20% had one in any assay.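 Assay: single dose, 48 h. Readout: percent growth (0 = no net growth; negative = cell death). Active: <10.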 Unmarked numbers belong to inactive results. The source made the active and inactive calls.

Common to all, as to assay: NCI-60 one-dose screen, 48 h (100 = growth as untreated, 0 = no growth, -100 = all killed)
What all share (conditions): 10 µM unless noted

Assay [1] relates to HCT-15 colon.
The test system of assay [2] is SNB-75 CNS.
The test system of assay [3] is SNB-19 CNS.
In assay [4] the test system is U251 CNS.
Assay [5] concerns PC-3 prostate.
For assay [6], the system named is SK-MEL-5 melanoma.
Assay [7] relates to UACC-62 melanoma.
Assay [8] deals with LOX IMVI melanoma.
In assay [9] the test system is SK-MEL-28 melanoma.

Regarding `Cc1c2ccccc2c(C)c2c1ccc1ccccc12`, the growth was 90.3% in assay [1]; 88.1% in assay [2]; 103% in assay [3]; 94.5% in assay [4]; 83% in assay [5]; 93.1% in assay [6]. Moreover, the results for the growth in assay [7], in [8] and in [9] were 80.5%, 64.3% and 92.8%, respectively.
Regarding `O=C(O)c1ccc2c3c(ncnc13)-c1ccccc1C2=O`, the growth was 26.8% in assay [1]; 20.2% in assay [2]; 38.1% in assay [3]; 55.5% in assay [5]; -69.3% (active) in assay [6]; 12.6% in assay [7]. In addition, the growth in [9] is 29.8%.
For `NC(=O)/C=C/C(=O)c1c(Cl)cccc1Cl`, the growth in assay [1] was -61.2% (active); in assay [2], -99.5% (active); in [3], 9.41% (active); in [5], -96% (active); in assay [6] it was -94.5% (active); in [7], -71.1% (active). The growth in assay [8] is -43.5% (active); in [9] it was -99.1% (active).
As for `O=C(CC1(O)C(=O)Nc2c(Cl)ccc(Cl)c21)c1ccc(Cl)cc1Cl` (stereo not given), the growth in assay [1] is 101%; in [2] it was 70.1%; in assay [3], 107%; in assay [4], 96.4%; in [5] it was 81%; in assay [6], 100%. The growth in [7] was 97.8%; in [9], 109%.
Consider `CC1SC(=S)N(c2ccc(Cl)cc2)C1=O` (stereo not given), for which the growth was 96.5% and 84.1% in assay [1]; 88.8% and 83% in assay [2]; 95.4% and 93.6% in assay [4]; 97.7% and 74.3% in assay [5]; 94.6% and 93.6% in assay [6]; 82.5% and 70.1% in assay [7]. Moreover, the growth is 85.9% and 90.2% in assay [8]; 210% and 104% in assay [9].
Regarding `Oc1c(Br)cc(Cl)cc1C(c1cc(Cl)cc(Br)c1O)C(Cl)(Cl)Cl`, the growth was 17.2% in assay [1]; 68.1% in [2]; 1.63% (active) in assay [5]; -64.6% (active) in assay [6]; 13.3% in assay [7]; 38.1% in assay [9].
Consider `N#CSCC(=O)c1ccc(Cl)cc1`, for which the growth in [1] is 18.1%; in assay [2] it was 33%; in [3], 81.9%; in [4] it was 31.9%; in [5], 45.5%; in assay [6], 35.3%. Also, the growth in [7] was 51.5%; in assay [8], 12.3%; in [9], 73.4%.
For `C/C=C1\SC(=S)NC1=O`, the growth was 98.9% in assay [1]; 88.5% in assay [2]; 95.1% in [5]; 99.8% in [6]; 97.8% in [7]; 101% in assay [8]. In addition, the growth in assay [9] was 107%.
With `Cc1cc(C(C)(CC(C)C)c2ccc(O)c(C)c2)ccc1O`, the growth in assay [1] is 85.5%; in [2] it was 75.8%; in assay [3] it was 109%; in assay [5] it was 93.2%; in assay [6] it was 97.5%; in [7], 71.1%. The growth in [8] is 97%; in assay [9] it was 114%.

The values are drawn from PubChem BioAssay (NCI).
